# Reference: PubChem BioAssay (NCI)
# This is part of a sample that, as a whole, favours compounds with a hit. Of some 83,000 tested, about 20% had one in any assay.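 Testing used 96-well plates and a 48-hour single-concentration exposure. Example: -40 means 40% of the starting cells died.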 A number with no mark means an inactive call. Activity calls are given as the source filed them. Rule for the calls: active = growth percent below 10; inactive = the rest.
# System: SK-MEL-28 melanoma
# Test: NCI-60 one-dose screen, 48 h (100 = growth as untreated, 0 = no growth, -100 = all killed)
# Settings: 10 µM unless noted
row,Compound,growth
1,O=C1CN2CCC1C/C2=C\c1ccnc2c(Cl)cccc12 (stereo not given),127%
2,O=C1c2ccccc2-c2nnc(-c3ccc(Br)cc3)cc21,13.8%
3,COc1ccc(-c2nn(-c3ccc(NC(=O)c4ccc(Cl)c(Cl)c4)cc3)cc2-c2ccncc2)cc1Cl,65.8%
4,O=c1oc2ccccc2cc1-c1csc(N=Nc2c(O)[nH]c3ccc(Cl)cc23)n1,103%
5,COc1cc2nc(N3CCC[C@H](NC4=CC(=O)c5ccccc5C4=O)C3)nc(N)c2cc1OC,-85.2% (active)
6,O=C1C(N2CCOCC2)=Cc2cccc3cccc1c23,97.5%
7,CCOC(=O)c1c(-c2cc(OC)c(OC)c(OC)c2)csc1N,91.1%
8,N#Cc1c(-c2cccc(F)c2)cc(-c2ccc(Br)s2)[nH]c1=O,71.3%
9,COc1ccc(NC(=O)c2ccc3c(c2)nc(-c2ccc(Cl)cc2)n3-c2cc(C(C)(C)C)[nH]n2)cc1,95.4%
10,Oc1cccc(Nc2nc(-c3ccccn3)cs2)c1,111%
11,O=S(=O)(/N=C1C=C/C(=N\S(=O)(=O)c2ccccc2)c2ccccc2\1)c1ccccc1,101%
12,O=C(COc1cccc(/C=C2\COc3ccccc3C2=O)c1)c1ccccc1,97.2%
13,Cc1ccc(S(=O)(=O)N2CCc3ccc(O)c4c3C2Cc2cc(Cl)ccc2-4)cc1 (stereo not given),56.6%
14,COc1ccc(OC)c(C2C(C#N)=C(N)Oc3cc(O)ccc32)c1 (stereo not given),103%
15,CC(=O)N(CC(O)CO)c1c(I)c(C(=O)NCCO)c(I)c(C(=O)NCC(O)CO)c1I (stereo not given),112%
